Sampled rows, rich in hits. Any-hit rate of the full collection: about 2.5%.
CCT chaperon mod: modulators of cytosolic chaperonin (CCT/TRiC) activity | 360,000 compounds, 0.3% hits | activity change, % (no concentration beside the values), hits read low | purified chaperonin ATPase assay, HTRF ADP detection, 30 min | AID 651819; in the data active means activity change below about -30%
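First, chaperonin was dispensed at 40 nM or 20 nM final depending on batch activity. Next, compounds were pinned at 76 uM and ATP added at 10 uM. After 30 min at 37 °C, ADP detection reagents ran 30 min at ambient temperature.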
Apoferritin bind: binds horse apoferritin like a general anesthetic; Potency, µM (titrated, usually from 77.5 µM), most hits filed as inhibitors; P02791; 350,000 compounds, 0.074% hits; apoferritin/1-aminoanthracene competitive binding, fluorescence; further: nearly all actives have a fitted effect of over 20% in size
Target sequence (P02791 2-175 limits assumed): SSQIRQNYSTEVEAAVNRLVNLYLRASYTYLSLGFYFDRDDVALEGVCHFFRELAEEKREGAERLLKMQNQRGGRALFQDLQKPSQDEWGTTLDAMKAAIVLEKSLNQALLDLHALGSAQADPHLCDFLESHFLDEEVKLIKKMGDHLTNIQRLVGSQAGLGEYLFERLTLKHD
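Horse-spleen apoferritin (10 uM) in 50% saturated 1-aminoanthracene in PBS was incubated 10 min at room temperature with compound. Fluorescence (ex 380, em 535 nm) was normalized to free and bound 1-AMA, with concentration-response fitted by a four-parameter Hill equation.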
TDP-43 yeast inh: rescues yeast growth from TDP-43 toxicity | 410,000 compounds, 1.8% hits | TDP-43 expressing yeast growth rescue, BacTiter-Glo, 24 h | Potency, µM (doses to about 46.1 µM), actives largely listed as activators | AID 652104; further: nearly all actives have a fitted effect of over 50% in size
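Readout is BacTiter-Glo luminescence of cell growth, so inhibitors register as activators. TDP-43-expressing yeast at OD600=0.02 in galactose medium, after raffinose pregrowth to mid-log, were incubated with compound for 24 hr at 30 deg C.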
Akt phos inh: blocks phosphorylation of Akt. activity change, % for hits at 50 µM. AID 651550. 360,000 compounds, 0.32% hits. Neuro2A IGF-stimulated pAkt S473 HTRF, 20 min; stronger effect = lower value; in the data active means activity change below about -80%; inconclusive means mostly about -51% to -80%
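Neuro2A cells in DMEM with 0.5% FBS, overnight at 37 deg C, given compound at single 50 µM final, then IGF (6 nM final) for 20 min at 37 deg C. Lysed; phospho-Akt Ser473 by HTRF after 24 h, 665/615 ratio.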
Mito fusion act: blocks mitochondrial division or promotes mitochondrial fusion. S. cerevisiae fusion-defective mutant growth rescue, CellTiterGlo 48 h. Potency, µM (highest dose often 46.1 µM), most hits filed as activators. 320,000 compounds, 0.23% hits; further: nearly all actives have a fitted effect of over 45% in size
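Temperature-sensitive fusion-defective S. cerevisiae (e.g. fzo1-1, mgm1-5) were grown with compound in YPEG medium (3% ethanol, 3% glycerol) for 48 hours at 37C. Growth rescue was measured as viability by CellTiterGlo luminescence after 10 minutes at ambient.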
aSyn yeast inh: inhibitors of alpha-synuclein toxicity in yeast | Yeast expressing alpha-synuclein, growth rescue, BacTiter-Glo, 24 h | Potency, µM (top dose mostly 46.1 µM), actives largely listed as activators | 370,000 compounds, 0.14% hits | AID 652106; further: nearly all actives have a fitted effect of over 65% in size
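Rescue of yeast growth: cells expressing toxic alpha-synuclein, induced in galactose at OD600 0.02, incubated with compound 24 h at 30 C. ATP luminescence quantified growth; inhibitors of toxicity appear as activators.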
Hits are given with their value; - = inactive; ? = inconclusive; . = no result given; [ ] = dose if it differs, or a comment. Unless noted, the call rests on the fitted dose curve; in most records, active means well fitted curve in the direction sought with a large enough effect; inconclusive means small, poorly fitted or top-dose-only effect, or another doubt; inactive means no such curve, though single readings can be large; an effect the other way counts as inactive or inconclusive.

SMILES	CCT chaperon mod	Apoferritin bind	TDP-43 yeast inh	Akt phos inh	Mito fusion act	aSyn yeast inh
O=C(C[n+]1ccccc1Br)c1ccc(F)cc1	.	.	.	.	.	-
Cc1ccc(C)n1-c1ccc(-c2ccnc(N)n2)cc1	-	-	32µM	-	-	-
CC[N+]1(CC(=O)c2cccs2)CCCCC1	.	.	.	.	.	-
Cc1ccc(N2CC(C)Cn3c2nc2c3c(=O)n(Cc3cccc(Cl)c3)c(=O)n2C)cc1 (stereo not drawn)	.	-	-	.	.	.
COc1ccc2cc(C3(C)NC(=O)N(CC(=O)NCC(F)(F)F)C3=O)ccc2c1 (stereo not drawn)	-33.3	-	-	-	-	-
CN1CCN(S(=O)(=O)c2ccc([N+](=O)[O-])cc2)CC1	-	-	-	-	-	-
CC(=O)N1CCN(c2cc(-c3ccccc3)nc3cc(-c4cccc(Cl)c4)nn23)CC1	-	.	2.2µM	-	.	-
CC(NC(=O)Cn1c(=O)[nH]c2ccsc2c1=O)C12CC3CC(CC(C3)C1)C2 (stereo not drawn)	-	14µM	-	-	-	-
O=C(O)c1ccc(N/N=C/C=C/c2ccccc2)cc1	-	-	3.5µM	-	-	-
CCOc1cc(C2C3=C(CCCC3=O)NC3=C2C(=O)CCC3)cc(Cl)c1O	-	-	-	-	-	-
CCCCn1nnnc1C(c1ccccc1)N1CCN(c2ccc(F)cc2)CC1 (stereo not drawn)	-	.	28µM	-	.	-
O=C(O)c1cc(N/N=C/c2ccc(-c3ccccc3)cc2)ccc1Cl	-	-	35µM	-	-	-
N#Cc1c2n(c3c(=O)n(Cc4ccccc4Cl)cnc13)CCCCC2	-32.3	-	-	-	-	-
COc1cc(-c2nnc(SCC(=O)N3c4ccccc4Sc4ccccc43)o2)cc(OC)c1OC	-	-	-	-	-	-
CC(C)(C)c1ccc(-c2cc(-c3ccccc3O)[nH]n2)cc1	-	-	-	-	-	-
CC(=O)OC[C@@H]1O[C@@H](O/N=C2/C[C@@H](O)[C@@H](O)[C@@H]3[C@@H]4C(=O)N(C(C)(C)C)C(=O)[C@H]4CC[C@H]23)[C@H](OC(C)=O)[C@H](OC(C)=O)[C@@H]1OC(C)=O	.	-[15.3 µM]	.	.	.	.
CC1CC(C)CN(c2oc(-c3ccc(OCc4ccccc4Cl)cc3)nc2C#N)C1 (stereo not drawn)	.	.	.	.	.	-
CC(=O)N1N=C(c2cccs2)CC1c1cccc([N+](=O)[O-])c1 (stereo not drawn)	-	-	?	-	-	-
COc1ccccc1NC(=O)c1cc2ccccc2o/c1=N\O	-	?	18µM	-	-	-
CC(C)c1nc2sc3c(=O)[nH]c(=S)[nH]c3c2c2c1CCC2	.	-	.	.	12.6µM	.
COc1ccc(-c2csc(C(O)c3ccc(F)c(OC)c3)n2)cc1 (stereo not drawn)	-	.	22µM	-	.	18µM
O=C(CNC(=O)C(c1ccccc1)c1ccccc1)OCC(=O)c1ccc2ccccc2c1	.	.	.	.	.	-
COC(=O)c1cc2c([nH]c1=O)CC(c1ccccc1)CC2=O (stereo not drawn)	.	.	.	.	.	-
COc1cccc(CCC(=O)N(C)C2CCCN(Cc3ccccc3F)C2)c1 (stereo not drawn)	-	-	-	-	-	-
CCOc1ccccc1CNC(=O)c1cc2n(n1)CCCN(Cc1ccc(C)cc1)C2=O	.	-	35µM	.	.	.
SMILES	CCT chaperon mod	Apoferritin bind	TDP-43 yeast inh	Akt phos inh	Mito fusion act	aSyn yeast inh
COc1cc(C=C(c2nc3ccccc3s2)c2nc3ccccc3s2)cc(OC)c1O	-	?	?	-	18µM	-
COc1ccc(S(=O)(=O)N2CCCC2)cc1NC(=O)c1ccccc1F	-	-	-	-	-	-
Cc1cccc(Nc2ncc3c(n2)CC(c2ccco2)CC3=O)c1 (stereo not drawn)	-	-	?	-	-	-
CCOC(=O)C1=C[C@@]2(CC)CCCN3CCc4c(n1c1ccccc41)C32 (stereo partly drawn)	.	-	.	.	.	.
O=C1C(c2ccc(F)cc2)N(CCc2ccccc2)C(=O)CN1C1CCCCCC1 (stereo not drawn)	.	-	-	.	.	.
COc1ccc(-c2onc(C)c2C)cc1S(=O)(=O)NCc1ccc(C)o1	.	-	-	.	.	.
Clc1ccc(Nc2c3c(nc4ncnn24)CCC3)cc1	-	-	18µM	-	-	-
C=CCSc1nnc(CCCCCN2C(=O)c3cccc4cccc(c34)C2=O)o1	-	-	22µM	-	-	-
COCCNC(=O)CN1C(=O)/C(=C/c2ccccc2)Oc2ccc(C(C)(C)C)cc21	-	-	-	-	20µM	-
